# Active and inactive are the calls of the source. Rule for the calls: active = hit-call score of the fitted dose curve at least 0.9, where 1 is the maximum; inactive = score below 0.9.
# Experiments:
# [1] = ATG_CRE_CIS: Attagene CIS-FACTORIAL HepG2 Assay for human cAMP Responsive Element (CRE) binding protein 3 (AID 2282926); settings: HepG2 CRE cis-reporter, Attagene multiplexed mRNA; actives raise or lower the signal
# In short: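 Transfected HepG2 were treated for 24 hours, then RNA was extracted and reporter cDNA amplified with sequence-specific primers. Labelled fragments were separated by capillary electrophoresis, and the CRE signal was fitted bidirectionally with DMSO as baseline.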
# [2] = target: CCAAT/enhancer-binding protein beta (Homo sapiens) (UniProt P17676); assay: ATG_C_EBP_CIS: Attagene CIS-FACTORIAL HepG2 Assay for human CCAAT/Enhancer Binding Protein (C/EBP) beta (AID 2282927); settings: HepG2 Attagene cis-factorial transcription factor reporter; actives raise or lower the signal
# In short: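 Endogenous transcription factor activity in human liver HepG2 cells is inferred from induction of a CEBPB-linked reporter mRNA. Exposure lasts 24 h; activity is fitted in both directions relative to DMSO.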
# [3] = ATG_CMV_CIS: Attagene CIS-FACTORIAL HepG2 Assay for human CMV (Internal Marker) (AID 2282928); settings: HepG2 CMV promoter reporter, transcription factor profiling; actives raise or lower the signal;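 note: endpoint acts as a background internal control marker rather than a target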
# In short: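 Cell system: HepG2, transiently transfected multiple reporter units under cis promoters. Exposure: 24 h. Detection: RT-PCR, FAM labeling, HpaI digestion, capillary electrophoresis. Analysis: bidirectional, DMSO baseline.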
# [4] = ATG_DR4_LXR_CIS: Attagene CIS-FACTORIAL HepG2 Assay for human Liver X Receptor (LXR), DR4 submotif (AID 2282929); settings: HepG2 Attagene DR4 cis-reporter, mRNA transcription; actives raise or lower the signal
# In short: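 Readout: reporter transcript fluorescence after RT-PCR and capillary electrophoresis, fitted bidirectionally against DMSO controls. Human HepG2 liver cells carried transiently transfected multiplexed reporter constructs; endogenous transcription factor activity measured 24 h post-dosing.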
# [5] = target: Aryl hydrocarbon receptor (Homo sapiens) (UniProt P35869); assay: ATG_Ahr_CIS: Attagene CIS-FACTORIAL HepG2 Assay for human Aryl Hydrocarbon Receptor (Ahr) (AID 2282930); settings: HepG2 AhR cis-factorial reporter transcription; actives raise or lower the signal
# In short: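 Transient MRTU transfection of HepG2 → 24 h compound exposure → total RNA, oligo(dT) RT → PCR, 6-FAM extension, HpaI cut → CE fluorescence. DMSO = baseline; bidirectional curve fit.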
# [6] = ATG_AP_1_CIS: Attagene CIS-FACTORIAL HepG2 Assay for human Activator Protein 1 (AP-1) (AID 2282931); settings: HepG2 Attagene cis-factorial AP-1 reporter mRNA; actives raise or lower the signal
# In short: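 Reporter transcripts were measured 24 h after dosing by RT-PCR and capillary electrophoresis of fluorescent fragments. Cells: HepG2 carrying transfected cis-regulated reporter constructs reading endogenous factor activity. Gain or loss fitted against DMSO.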
# [7] = ATG_AP_2_CIS: Attagene CIS-FACTORIAL HepG2 Assay for human Activator Protein 2 (AP-2) (AID 2282932); settings: HepG2 AP-2 cis-reporter, Attagene transcription factor profiling; actives raise or lower the signal
# In short: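 HepG2, transient MRTU transfection, cis-regulated reporters; 24 h compound exposure; RNA isolated, RT-PCR, 6-FAM labelling, HpaI digest, CE fluorescence. DMSO = negative control/baseline, bidirectional fit.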
# [8] = ATG_BRE_CIS: Attagene CIS-FACTORIAL HepG2 Assay for human Bone Morphogenetic Protein (BMP) Response Element (BRE) (AID 2282933); settings: HepG2 BMP response element reporter, Attagene transcription factor profiling; actives raise or lower the signal
# In short: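 A HepG2 multiplex reporter system measured inducible reporter mRNA 24 h post-dosing. Detection: RT-PCR, 6-FAM primer extension, HpaI digestion, capillary electrophoresis. Activity fitted bidirectionally relative to DMSO.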
# [9] = target: Transcription factor E2F1 (Homo sapiens) (UniProt Q01094); assay: ATG_E2F_CIS: Attagene CIS-FACTORIAL HepG2 Assay for human E2F Transcription Factor 1 (AID 2282935); settings: HepG2 Attagene cis-reporter, E2F reporter RNA transcripts; actives raise or lower the signal
# In short: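 Cis-element reporter mRNA induction in transiently transfected HepG2, 24 h exposure. Activity fitted in both directions relative to DMSO negative control.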
# [10] = ATG_E_Box_CIS: Attagene CIS-FACTORIAL HepG2 Assay for human Enhancer Box (E-box) (AID 2282936); settings: HepG2 E-box cis-reporter transcription, actives raise or lower the signal
# In short: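 Cells: HepG2 (human liver), transient MRTU transfection. Exposure 24 h. RNA → oligo(dT) RT → PCR → 6-FAM label → HpaI → CE. Activity fitted both directions relative to DMSO.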
# [11] = ATG_M_61_CIS: Attagene CIS-FACTORIAL HepG2 Assay for M61 Transcription Factor (Internal Marker) (AID 2282937); settings: HepG2 Attagene CIS-FACTORIAL M61 internal marker reporter; actives raise or lower the signal
# In short: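 Readout: fluorescent reporter mRNA fragments resolved by capillary electrophoresis after RT-PCR. Transiently transfected human HepG2 cells carried MRTU constructs reporting endogenous TF activity; 24 h chemical exposure; gain or loss of signal fitted relative to DMSO.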
# [12] = ATG_EGR_CIS: Attagene CIS-FACTORIAL HepG2 Assay for human Early Growth Response 1 (EGR1) (AID 2282938); settings: HepG2 Attagene CIS-FACTORIAL EGR reporter mRNA; actives raise or lower the signal
# In short: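 Read-out: fluorescent reporter-mRNA fragments resolved by capillary electrophoresis after RT-PCR, 24 h post-dose in transiently transfected HepG2. Endogenous transcription-factor activity reported via cis-element-regulated reporter units; gain or loss fitted relative to DMSO.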
# [13] = ATG_M_19_CIS: Attagene CIS-FACTORIAL HepG2 Assay for M19 Transcription Factor (Internal Marker) (AID 2282939); settings: HepG2 Attagene CIS-FACTORIAL M19 internal marker reporter; actives raise or lower the signal
# In short: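 Chemical-treated HepG2 (24 h) with MRTU constructs; reporter transcripts detected by fluorescent RT-PCR fragment analysis on capillary electrophoresis. Internal background marker, DMSO as baseline.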
# [14] = ATG_Ets_CIS: Attagene CIS-FACTORIAL HepG2 Assay for human Erythroblast Transformation Specific (ETS) (AID 2282941); settings: HepG2 ETS cis-reporter transcription, actives raise or lower the signal
# In short: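 After transient cis-reporter transfection, HepG2 cells receive test chemical for 24 h. Reporter mRNA levels, measured by RT-PCR and capillary electrophoresis fluorescence, are analysed bidirectionally relative to the DMSO baseline.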
# [15] = target: Hepatocyte nuclear factor 3-beta (Homo sapiens) (UniProt Q9Y261); assay: ATG_FoxA2_CIS: Attagene CIS-FACTORIAL HepG2 Assay for human Forkhead box A2 (FOXA2) (AID 2282942); settings: HepG2 cis-reporter transcription factor activity, 24 h; actives raise or lower the signal
# In short: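 Readout: fluorescent reporter transcripts resolved by capillary electrophoresis after RT-PCR. Transiently transfected HepG2, 24 h compound exposure, endogenous TF activity at cis promoter elements. Gain or loss of signal fitted relative to DMSO.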
# [16] = ATG_FoxO_CIS: Attagene CIS-FACTORIAL HepG2 Assay for human Forkhead box O (FoxO) (AID 2282943); settings: HepG2 Attagene cis-reporter, FoxO element, mRNA; actives raise or lower the signal
# In short: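 HepG2, transient MRTU transfection (cis element, endogenous TFs). Dose 24 h. TriZol RNA → oligo(dT) RT → PCR → 6-FAM primer extension → HpaI cut → CE. Gain/loss vs DMSO.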
# [17] = ATG_GATA_CIS: Attagene CIS-FACTORIAL HepG2 Assay for human GATA Binding Protein (AID 2282944); settings: HepG2 GATA cis-element reporter, Attagene multiplex mRNA; actives raise or lower the signal
# In short: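 Transfected cis-reporter HepG2 cells were treated with chemicals for 24 hours. Total RNA was then converted to cDNA, amplified with reporter-specific primers and analysed by fluorescent capillary electrophoresis, using DMSO-treated wells as baseline.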
# [18] = ATG_GLI_CIS: Attagene CIS-FACTORIAL HepG2 Assay for human Zinc Finger Protein GLI1 (AID 2282945); settings: HepG2, Attagene cis-factorial reporter mRNA, GLI element; actives raise or lower the signal
# In short: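 Bidirectional curve fits relative to DMSO, using reporter mRNA levels from RT-PCR plus capillary electrophoresis. Cells were HepG2 transiently carrying cis-regulated reporter constructs, harvested 24 h after dosing.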
# [19] = target: Retinoic acid receptor alpha (Homo sapiens) (UniProt P10276); assay: ATG_DR5_RAR_CIS: Attagene CIS-FACTORIAL HepG2 Assay for human Retinoic Acid Receptor Alpha (RARE), DR5 submotif (AID 2282934); settings: HepG2 Attagene cis-factorial RARE DR5 reporter, mRNA; actives raise or lower the signal
# In short: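 Transient MRTU transfection of HepG2; 24 h compound treatment; TriZol RNA, oligo(dT) RT, PCR, FAM labelling, capillary electrophoresis. Bidirectional fit vs DMSO. Endogenous TF activity at DR5 RARE.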
# [20] = ATG_ERE_CIS: Attagene CIS-FACTORIAL HepG2 Assay for Estrogen Response Element (ERE) (AID 2282940); settings: HepG2 ERE cis-reporter, Attagene RNA transcript; actives raise or lower the signal
# In short: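 Human liver cells (HepG2) bearing transiently transfected, promoter-regulated reporter units were exposed 24 h. Reporter mRNA induction was detected by capillary electrophoresis of labelled RT-PCR products and fitted bidirectionally to DMSO.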
# Chain of Aryl hydrocarbon receptor (Homo sapiens) (P35869 whole entry, looked up): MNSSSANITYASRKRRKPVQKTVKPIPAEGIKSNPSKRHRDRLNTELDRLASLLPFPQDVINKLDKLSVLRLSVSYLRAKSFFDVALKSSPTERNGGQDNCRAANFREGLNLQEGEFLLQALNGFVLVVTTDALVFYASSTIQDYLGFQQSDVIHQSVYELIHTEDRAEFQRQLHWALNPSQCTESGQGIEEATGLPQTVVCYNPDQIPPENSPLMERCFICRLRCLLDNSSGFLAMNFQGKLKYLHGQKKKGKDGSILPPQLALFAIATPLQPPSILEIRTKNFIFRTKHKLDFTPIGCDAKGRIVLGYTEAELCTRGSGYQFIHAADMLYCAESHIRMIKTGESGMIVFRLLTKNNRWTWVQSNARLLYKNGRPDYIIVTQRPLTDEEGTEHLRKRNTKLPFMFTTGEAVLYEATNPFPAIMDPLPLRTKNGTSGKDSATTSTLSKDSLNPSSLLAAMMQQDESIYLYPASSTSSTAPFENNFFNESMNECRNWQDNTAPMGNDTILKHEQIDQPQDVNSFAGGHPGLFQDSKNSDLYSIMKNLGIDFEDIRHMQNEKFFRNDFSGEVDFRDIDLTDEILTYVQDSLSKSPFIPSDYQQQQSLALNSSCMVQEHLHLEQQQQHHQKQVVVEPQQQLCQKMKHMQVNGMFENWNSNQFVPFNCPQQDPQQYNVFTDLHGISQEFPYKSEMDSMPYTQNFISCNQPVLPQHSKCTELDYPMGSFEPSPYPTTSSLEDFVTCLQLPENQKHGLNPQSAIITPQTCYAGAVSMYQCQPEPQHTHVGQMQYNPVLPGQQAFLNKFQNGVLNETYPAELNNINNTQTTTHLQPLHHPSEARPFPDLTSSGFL
# Chain of Hepatocyte nuclear factor 3-beta (Homo sapiens) (Q9Y261 whole entry, looked up): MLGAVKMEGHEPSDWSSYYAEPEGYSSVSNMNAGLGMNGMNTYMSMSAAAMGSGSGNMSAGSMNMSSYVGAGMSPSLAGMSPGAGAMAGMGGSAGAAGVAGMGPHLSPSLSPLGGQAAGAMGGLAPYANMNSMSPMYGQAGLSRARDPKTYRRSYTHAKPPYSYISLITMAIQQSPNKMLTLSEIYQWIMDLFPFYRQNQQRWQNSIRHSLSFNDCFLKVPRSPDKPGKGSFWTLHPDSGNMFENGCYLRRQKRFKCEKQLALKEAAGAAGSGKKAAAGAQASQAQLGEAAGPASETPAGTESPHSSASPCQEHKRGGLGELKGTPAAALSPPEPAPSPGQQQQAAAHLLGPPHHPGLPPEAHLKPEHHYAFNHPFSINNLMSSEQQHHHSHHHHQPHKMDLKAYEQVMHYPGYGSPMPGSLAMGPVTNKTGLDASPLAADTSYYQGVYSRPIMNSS
# Chain of Retinoic acid receptor alpha (Homo sapiens) (P10276 whole entry, looked up): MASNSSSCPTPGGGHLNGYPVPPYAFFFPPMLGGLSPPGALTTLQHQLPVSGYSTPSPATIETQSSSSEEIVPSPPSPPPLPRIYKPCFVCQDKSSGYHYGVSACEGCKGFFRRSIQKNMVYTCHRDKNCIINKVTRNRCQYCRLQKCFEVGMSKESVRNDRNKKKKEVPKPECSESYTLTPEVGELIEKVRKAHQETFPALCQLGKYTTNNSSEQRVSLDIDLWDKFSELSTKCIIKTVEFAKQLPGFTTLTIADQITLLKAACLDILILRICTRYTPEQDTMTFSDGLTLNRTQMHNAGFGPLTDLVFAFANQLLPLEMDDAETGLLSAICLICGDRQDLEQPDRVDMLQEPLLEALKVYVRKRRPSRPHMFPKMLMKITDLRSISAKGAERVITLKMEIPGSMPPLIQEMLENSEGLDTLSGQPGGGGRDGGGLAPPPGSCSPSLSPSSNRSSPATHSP
# Chain of CCAAT/enhancer-binding protein beta (Homo sapiens) (P17676 whole entry, looked up): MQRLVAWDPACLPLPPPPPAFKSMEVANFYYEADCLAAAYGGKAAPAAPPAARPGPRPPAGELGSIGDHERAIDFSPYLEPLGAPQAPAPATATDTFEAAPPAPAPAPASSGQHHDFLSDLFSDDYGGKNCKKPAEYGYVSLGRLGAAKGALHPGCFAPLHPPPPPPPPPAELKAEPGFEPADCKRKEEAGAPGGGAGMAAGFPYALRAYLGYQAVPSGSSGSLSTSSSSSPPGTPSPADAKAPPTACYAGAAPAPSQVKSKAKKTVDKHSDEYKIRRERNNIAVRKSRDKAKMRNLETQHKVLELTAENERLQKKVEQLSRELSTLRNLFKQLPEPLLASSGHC
# Chain of Transcription factor E2F1 (Homo sapiens) (Q01094 whole entry, looked up): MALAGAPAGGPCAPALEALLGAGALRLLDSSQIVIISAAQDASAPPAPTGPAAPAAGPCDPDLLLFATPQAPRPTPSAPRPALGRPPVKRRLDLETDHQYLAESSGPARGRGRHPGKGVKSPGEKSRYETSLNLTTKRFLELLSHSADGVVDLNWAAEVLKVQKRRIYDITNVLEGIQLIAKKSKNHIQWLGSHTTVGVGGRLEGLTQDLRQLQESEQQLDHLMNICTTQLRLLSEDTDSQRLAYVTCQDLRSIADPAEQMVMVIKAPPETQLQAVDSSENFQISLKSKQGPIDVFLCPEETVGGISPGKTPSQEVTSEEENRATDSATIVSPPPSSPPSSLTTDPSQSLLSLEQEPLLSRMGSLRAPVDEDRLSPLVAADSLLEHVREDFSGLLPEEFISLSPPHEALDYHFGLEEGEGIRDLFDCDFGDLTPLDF
structure (smiles),measurement,setting,value
CCOP(=O)(OCC)Oc1cc(C)nc(C(C)C)n1,outcome,[1],inactive
same,outcome,[2],inactive
same,outcome,[3],inactive
same,outcome,[4],inactive
same,outcome,[5],inactive
same,outcome,[6],inactive
same,outcome,[7],inactive
same,outcome,[8],inactive
same,outcome,[9],inactive
same,outcome,[10],inactive
same,outcome,[11],inactive
same,outcome,[12],inactive
same,outcome,[13],inactive
same,outcome,[14],inactive
same,outcome,[15],inactive
same,outcome,[16],inactive
same,outcome,[17],inactive
same,outcome,[18],inactive
CC(=NC#N)N(C)Cc1ccc(Cl)nc1,outcome,[1],inactive
same,outcome,[2],inactive
same,outcome,[3],inactive
same,outcome,[4],inactive
same,outcome,[5],inactive
same,outcome,[6],inactive
same,outcome,[7],inactive
same,outcome,[8],inactive
same,outcome,[19],inactive
same,outcome,[9],inactive
same,outcome,[10],inactive
same,outcome,[11],inactive
same,outcome,[12],inactive
same,outcome,[13],inactive
same,outcome,[14],inactive
same,outcome,[15],inactive
same,outcome,[16],inactive
same,outcome,[17],inactive
same,outcome,[18],inactive
C[Si](Cn1cncn1)(c1ccc(F)cc1)c1ccc(F)cc1,outcome,[1],inactive
same,outcome,[2],inactive
same,outcome,[3],inactive
same,AC50,[4],48.7 µM (active)
same,outcome,[5],inactive
same,AC50,[6],50 µM (active)
same,outcome,[7],inactive
same,AC50,[8],39.1 µM (active)
same,AC50,[10],83.2 µM (active)
same,outcome,[11],inactive
same,AC50,[12],50 µM (active)
same,outcome,[13],inactive
same,outcome,[14],inactive
same,outcome,[15],inactive
same,outcome,[16],inactive
same,outcome,[17],inactive
same,outcome,[18],inactive
CCCCOC(=O)c1ccccc1C(=O)O,outcome,[1],inactive
same,outcome,[2],inactive
same,outcome,[3],inactive
same,outcome,[4],inactive
same,outcome,[5],inactive
same,outcome,[6],inactive
same,outcome,[7],inactive
same,outcome,[8],inactive
same,outcome,[19],inactive
same,outcome,[9],inactive
same,outcome,[10],inactive
same,outcome,[11],inactive
same,outcome,[12],inactive
same,outcome,[13],inactive
same,outcome,[14],inactive
same,AC50,[15],81.4 µM (active)
same,outcome,[16],inactive
same,outcome,[17],inactive
same,outcome,[18],inactive
COP(=O)(NC(C)=O)SC (centres undefined),outcome,[1],inactive
same,outcome,[2],inactive
same,outcome,[3],inactive
same,outcome,[4],inactive
same,outcome,[5],inactive
same,outcome,[6],inactive
same,outcome,[7],inactive
same,outcome,[8],inactive
same,outcome,[10],inactive
same,outcome,[11],inactive
same,outcome,[12],inactive
same,outcome,[13],inactive
same,outcome,[14],inactive
same,outcome,[15],inactive
same,outcome,[16],inactive
same,outcome,[17],inactive
same,outcome,[18],inactive
CNC(=O)ON=C(SC)C(=O)N(C)C,AC50,[1],17.4 µM (active)
same,outcome,[2],inactive
same,outcome,[3],inactive
same,outcome,[4],inactive
same,outcome,[5],inactive
same,AC50,[6],50 µM (active)
same,outcome,[7],inactive
same,outcome,[8],inactive
same,outcome,[19],inactive
same,outcome,[9],inactive
same,outcome,[10],inactive
same,outcome,[11],inactive
same,outcome,[12],inactive
same,outcome,[13],inactive
same,AC50,[20],15.7 µM (active)
same,outcome,[14],inactive
same,outcome,[15],inactive
same,outcome,[16],inactive
same,outcome,[17],inactive
same,outcome,[18],inactive
CCc1cccc(CC)c1N(COC)C(=O)CCl,AC50,[1],3.04 µM (active)
same,AC50,[2],3.69 µM (active)
same,outcome,[3],inactive
same,outcome,[5],inactive
same,AC50,[6],6.1 µM (active)
same,outcome,[7],inactive
same,outcome,[8],inactive
same,outcome,[19],inactive
same,outcome,[9],inactive
same,outcome,[10],inactive
same,outcome,[11],inactive
same,outcome,[12],inactive
same,outcome,[13],inactive
same,outcome,[20],inactive
same,outcome,[14],inactive
same,outcome,[15],inactive
same,outcome,[16],inactive
same,outcome,[17],inactive
same,outcome,[18],inactive

# — PubChem BioAssay (EPA / NIEHS)
